PLCb3 inh = human PLC-beta3 inhibitors, primary screen, biochemical, fluorescence; 1-phosphatidylinositol 4,5-bisphosphate phosphodiesterase beta-3 (Homo sapiens), Q01970; Purified PLC-beta3, fluorogenic substrate; inhibition, % at 12.2 µM; 0.18% of 370,000 active; in the data active means inhibition above about 11%;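 further: 0% = median of compound wells on plate and 100% = full blocker control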
GC-A act = GC-A stimulated cGMP production enhancers – HEK293 GC-A cells, cGMP TR-FRET, EC30 ANP, primary screen; Atrial natriuretic peptide receptor 1 (Homo sapiens), P16066; 0% at EC30 ANP, 100% saturating ANP; activation, % at 10 µM; 0.14% of 370,000 active; in the data active means activation above about 40%
Target sequence (P16066 whole entry, looked up): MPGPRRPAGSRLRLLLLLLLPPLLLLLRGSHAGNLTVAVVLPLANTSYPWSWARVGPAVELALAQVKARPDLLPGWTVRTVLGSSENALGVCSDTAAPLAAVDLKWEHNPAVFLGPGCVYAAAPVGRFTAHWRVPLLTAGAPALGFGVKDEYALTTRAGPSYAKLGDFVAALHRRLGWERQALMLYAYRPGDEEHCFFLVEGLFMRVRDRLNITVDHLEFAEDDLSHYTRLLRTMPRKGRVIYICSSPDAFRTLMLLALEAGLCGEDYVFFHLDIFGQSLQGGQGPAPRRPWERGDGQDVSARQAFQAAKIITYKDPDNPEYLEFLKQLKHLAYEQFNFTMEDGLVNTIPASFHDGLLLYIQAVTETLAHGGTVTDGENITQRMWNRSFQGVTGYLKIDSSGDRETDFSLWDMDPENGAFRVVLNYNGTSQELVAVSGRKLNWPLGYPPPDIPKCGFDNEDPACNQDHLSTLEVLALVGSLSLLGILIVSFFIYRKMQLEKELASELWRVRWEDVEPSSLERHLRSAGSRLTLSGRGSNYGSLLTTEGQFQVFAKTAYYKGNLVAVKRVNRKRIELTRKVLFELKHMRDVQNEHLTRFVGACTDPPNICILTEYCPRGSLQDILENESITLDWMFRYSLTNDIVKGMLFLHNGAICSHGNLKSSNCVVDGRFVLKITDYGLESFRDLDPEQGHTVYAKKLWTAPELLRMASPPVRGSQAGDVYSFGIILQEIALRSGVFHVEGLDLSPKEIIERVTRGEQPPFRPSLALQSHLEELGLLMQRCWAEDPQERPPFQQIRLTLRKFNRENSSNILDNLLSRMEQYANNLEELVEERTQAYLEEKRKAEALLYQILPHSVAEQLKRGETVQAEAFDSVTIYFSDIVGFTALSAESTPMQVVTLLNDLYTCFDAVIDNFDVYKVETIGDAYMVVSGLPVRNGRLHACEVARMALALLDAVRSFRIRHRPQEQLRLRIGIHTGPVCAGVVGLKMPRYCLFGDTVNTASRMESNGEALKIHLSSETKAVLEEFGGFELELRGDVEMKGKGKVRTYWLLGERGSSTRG
PLC-gamma1 inh = PLC-gamma1 enzyme inhibitors, primary screen, biochemical, fluorescence, purified enzyme | 1-phosphatidylinositol 4,5-bisphosphate phosphodiesterase gamma-1 (Homo sapiens), P19174 | fluorogenic substrate | inhibition, % at 12.2 µM | 0.84% of 370,000 active | AID 720700, 2013; in the data active means inhibition above about 9.5%
GC-B act = human GC-B receptor activators, primary screen, HEK293 GC-B cells, cGMP TR-FRET, EC30 CNP. 0% at EC30 CNP, 100% saturating CNP. activation, % at 10 µM. Atrial natriuretic peptide receptor 2 (Homo sapiens), P20594. 0.11% of 370,000 active;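 active means activation at 10 µM reaching about 35% in either raw or pattern-adjusted values, limit read from the data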
Active calls of the source: *. Sampled rows, rich in hits. Any-hit rate of the full collection: about 1.2%.

For O=C(NCCN1C(=O)C2C3C=CC(C3)C2C1=O)c1cc(F)cc(F)c1 (stereo not drawn) the results were PLCb3 inh 0.7, GC-A act 5.2, PLC-gamma1 inh -0.8 and GC-B act -0.5.
Cc1c(N=C2N=C(NC(=O)c3cccs3)c3ccccc32)c(=O)n(-c2ccccc2)n1C was read as PLCb3 inh -6.1, GC-A act 79.6*, PLC-gamma1 inh -1.5 and GC-B act -3.8.
Cn1c(=O)n(Cc2ccccc2)c(=O)c2c1nc(NCC1CCCO1)n2Cc1ccccc1 (stereo not drawn) was read as PLCb3 inh 4.5, GC-A act 48.9*, PLC-gamma1 inh -1.0 and GC-B act 56.6*.
O=C(Nc1cccc(O)c1)C1CC(c2c(F)cccc2Cl)=NO1 (stereo not drawn) was read as PLCb3 inh -5.2, GC-A act -2.1, PLC-gamma1 inh -1.2 and GC-B act 0.2.
Screening CCc1nn(CC(=O)NCCCN(CC)Cc2ccccc2)c(=O)c2cc3sccc3n12 returned PLCb3 inh 2.8, GC-A act -10.7, PLC-gamma1 inh 10.6* and GC-B act -8.1.
CCN(CC)c1ncnc2c1cnn2Cc1ccc(C)cc1 was read as PLCb3 inh 0.9, GC-A act 26.8, PLC-gamma1 inh 2.3 and GC-B act 38.0*.
O=C(CN1C(=O)NC2(CCCC2)C1=O)Nc1nc(-c2ccc(F)cc2)cs1 was read as PLCb3 inh -1.7, GC-A act 45.2*, PLC-gamma1 inh 1.5 and GC-B act 7.1.
`C=CCNC(=O)/C(C#N)=C/c1c(C)nn(-c2ccc(Cl)cc2)c1Cl` gave PLCb3 inh 1.3, GC-A act 46.3*, PLC-gamma1 inh -1.6 and GC-B act 3.8.
For Oc1ccc(-c2nc3ncccn3c2Nc2ccc3c(c2)OCCO3)cc1 the results were PLCb3 inh -7.5, GC-A act 30.6, PLC-gamma1 inh -4.3 and GC-B act 21.7.
For Cc1ccc(Nc2c(-c3ccccc3)nc3cnccn23)cc1 the results were PLCb3 inh -254.1, GC-A act 48.7*, PLC-gamma1 inh -343.3 and GC-B act 33.3.
Screening Cc1cccc(NC(=O)CSc2nnc(NC(=O)C3CCC3)s2)c1 returned PLCb3 inh -7.7, GC-A act 0.1, PLC-gamma1 inh -1.7 and GC-B act -2.2.
Screening COc1ccc(NC(=O)c2cc(-c3cc(Cl)ccc3OC)n[nH]2)cc1OC returned PLCb3 inh 2.0, GC-A act 44.9*, PLC-gamma1 inh 0.9 and GC-B act 53.0*.
`CCc1ccc(OC)c(S(=O)(=O)Nc2ccccc2C)c1` gave PLCb3 inh -1.4, GC-A act -5.2, PLC-gamma1 inh 2.2 and GC-B act -1.2.
Screening CSCCC(NC(=O)c1ccccc1)C(=O)N1CCN(C(C)=O)CC1 (stereo not drawn) returned PLCb3 inh -6.7, GC-A act 3.4, PLC-gamma1 inh 1.8 and GC-B act 3.3.
For O=C(Cn1cc[n+](Cc2ccccc2)c1)c1ccc([N+](=O)[O-])cc1 the results were PLCb3 inh 5.0, GC-A act 3.6, PLC-gamma1 inh 10.6* and GC-B act 12.9.
For COc1ccc(Cn2nnc3c(=O)[nH]c(C4CCN(S(=O)(=O)c5ccc(C)cc5)CC4)nc32)cc1 the results were PLCb3 inh 1.8, GC-A act -1.4, PLC-gamma1 inh 2.2 and GC-B act -6.6.
Screening Cc1ccc(S(=O)(=O)c2nnn3c2nc(Nc2cccc(C)c2)c2ccccc23)cc1 returned PLCb3 inh 2.6, GC-A act 49.1*, PLC-gamma1 inh -0.6 and GC-B act 50.0*.
CC(=O)Nc1ccc2nc(SCC(=O)NCCOc3ccccc3)sc2c1 was read as PLCb3 inh -0.6, GC-A act -6.3, PLC-gamma1 inh 6.7 and GC-B act -1.1.
`Cc1nn(CCC(=O)NNC(=S)Nc2ccc(F)cc2)c(C)c1[N+](=O)[O-]` gave PLCb3 inh 4.0, GC-A act -2.6, PLC-gamma1 inh 1.6 and GC-B act 7.6.
Screening COc1ccc(N(CC(=O)NCCc2ccccc2)C(=O)CCC(=O)Nc2nccs2)c(OC)c1 returned PLCb3 inh -8.5, GC-A act -5.2, PLC-gamma1 inh 0.9 and GC-B act 0.2.
`Oc1ccc(-c2[nH]ncc2-c2ccc(Cl)cc2)c(O)c1` gave PLCb3 inh -9.6, GC-A act 49.4*, PLC-gamma1 inh -8.2 and GC-B act -3.2.
`COCCCN=Cc1c(-c2ccccc2)[nH]n(-c2nc3ccccc3s2)c1=O` gave PLCb3 inh -1.6, GC-A act -0.9, PLC-gamma1 inh 4.7 and GC-B act 0.1.
`COc1ccc(C(=O)Oc2ccc(C(=S)N3CCOCC3)cc2)cc1` gave PLCb3 inh 8.4, GC-A act 3.5, PLC-gamma1 inh 13.0* and GC-B act -2.9.
Screening CC(C)n1c(SCC(=O)Nc2ccccc2)nc2c1c(=O)[nH]c(=O)n2C returned PLCb3 inh -8.2, GC-A act 0.4, PLC-gamma1 inh 2.6 and GC-B act -2.2.
Screening C#CCOCCOCCOCCNc1nc(OC)nc(N2CCN(C(=O)[C@H](CCC(=O)O)n3cc(C(N)CO)nn3)CC2)n1 (stereo partly drawn) returned PLCb3 inh -0.4, GC-A act 2.3, PLC-gamma1 inh -1.8 and GC-B act 6.7.
For O=C(Nc1cccc2ccccc12)c1ccc(F)cc1 the results were PLCb3 inh 0.0, GC-A act 5.3, PLC-gamma1 inh -1.0 and GC-B act -0.9.
Screening Cc1nn(C(C)C(=O)O)c(C)c1[N+](=O)[O-] (stereo not drawn) returned PLCb3 inh 3.7, GC-A act 1.2, PLC-gamma1 inh 1.0 and GC-B act -0.7.
For O=C1C2C(C(=O)N1/N=C/c1cc([N+](=O)[O-])c(O)cc1O)C1C=CC2C12CC2 (stereo not drawn) the results were PLCb3 inh 0.4, GC-A act -1.5, PLC-gamma1 inh 28.9* and GC-B act -3.0.
Screening CC1(C)Cc2c(c(N3CCOCC3)nc3sc4c(NCC5CCCO5)nnnc4c23)CS1 (stereo not drawn) returned PLCb3 inh -13.2, GC-A act 38.5, PLC-gamma1 inh -1.5 and GC-B act 48.9*.
COc1ccc(Cn2c(C)nc3ccc([N+](=O)[O-])cc3c2=O)cc1 was read as PLCb3 inh -5.1, GC-A act 6.0, PLC-gamma1 inh 2.8 and GC-B act 8.6.
Screening CS(=O)(=O)N(CC(=O)NCc1ccccc1)Cc1ccc(Cl)cc1 returned PLCb3 inh 5.1, GC-A act -2.8, PLC-gamma1 inh 2.4 and GC-B act -2.3.
For O=C(Nc1ccccc1)Nc1nnc(Cc2ccccc2F)s1 the results were PLCb3 inh 6.0, GC-A act 9.3, PLC-gamma1 inh 4.9 and GC-B act 4.0.

From PubChem BioAssay
